Test results from the supplement of paper PMC7184167.
Counter-ions that a name gives are not always drawn.

System: replication-induced senescent mouse newborn dermal fibroblasts (NBF)
Test: relative cell viability of senescent cells (fraction); higher = less killing of senescent cells
Details: 1 µM; 3 days
Experimental: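 Replication-induced senescent newborn mouse skin fibroblasts (NBFs) in 24-well plates were treated with a Selleck FDA-approved drug library at 1 µM for 3 days.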

| Structure (SMILES) | relative cell viability |
| --- | --- |
| Cc1[nH]c(/C=C2\C(=O)Nc3ccccc32)c(C)c1CCC(=O)O [Orantinib (TSU-68, SU6668)] | 0.577 |
| Cn1c(=O)c2nc[nH]c2n(C)c1=O [Theophylline] | 0.828 |
| CC(C)[N+]1(C)[C@@H]2CC[C@H]1C[C@@H](OC(=O)C(CO)c1ccccc1)C2 (stereo not given in full) [Ipratropium Bromide] | 0.902 |
| COc1ccc([C@]2(C#N)CC[C@@H](C(=O)O)CC2)cc1OC1CCCC1 [Cilomilast] | 0.332 |
| COc1ccc(-n2nc(C(N)=O)c3c2C(=O)N(c2ccc(N4CCCCC4=O)cc2)CC3)cc1 [Apixaban] | 0.89 |
| NCCCC(O)(P(=O)(O)O)P(=O)(O)O [Alendronate sodium trihydrate] | 0.251 |
| Cc1ccccc1N1C(=O)c2cc(S(N)(=O)=O)c(Cl)cc2NC1C (stereo not given) [Metolazone] | 0.962 |
| [I-].[K+] [Potassium Iodide] | 0.937 |
| CCOC(=O)c1ccc(C#Cc2ccc3c(c2)C(C)(C)CCS3)nc1 [Tazarotene] | 1.23 |
| CC(C)NCC(O)COc1ccc(COCCOC(C)C)cc1 (stereo not given) [Bisoprolol fumarate] | 0.929 |
| C#C[C@]1(O)CC[C@H]2[C@@H]3CCc4cc(O)ccc4[C@H]3CC[C@@]21C [Ethinyl Estradiol] | 0.86 |
| CCC(C)(C)C(=O)O[C@H]1C[C@@H](C)C=C2C=C[C@H](C)[C@H](CC[C@@H]3C[C@@H](O)CC(=O)O3)[C@H]21 [Simvastatin] | 0.965 |
| CNC(=C[N+](=O)[O-])NCCSCc1ccc(CN(C)C)o1 [Ranitidine Hydrochloride] | 1.1 |
| O=C(N[C@H](CO)[C@H](O)c1ccc([N+](=O)[O-])cc1)C(Cl)Cl [Chloramphenicol] | 0.706 |
| C[C@@H]1C/C=C/C=C/C=C/C=C/[C@H](O[C@@H]2O[C@H](C)[C@@H](O)[C@H](N)[C@@H]2O)C[C@@H]2O[C@](O)(C[C@@H](O)C[C@H]3O[C@@H]3/C=C/C(=O)O1)C[C@H](O)[C@H]2C(=O)O [Natamycin] | 0.0794 |
| CC(C)CN(C[C@@H](O)[C@H](Cc1ccccc1)NC(=O)O[C@H]1CO[C@H]2OCC[C@H]21)S(=O)(=O)c1ccc(N)cc1 [Darunavir Ethanolate] | 0.839 |
| COCCOC(=O)C1=C(C)NC(C)=C(C(=O)OC(C)C)C1c1cccc([N+](=O)[O-])c1 (stereo not given) [Nimodipine] | 1.15 |
| C[C@@H](Oc1cc(-c2cnn(C3CCNCC3)c2)cnc1N)c1c(Cl)ccc(F)c1Cl | 0.71 |
| COc1nc(N)nc2c1ncn2[C@@H]1O[C@H](CO)[C@@H](O)[C@@H]1O [Nelarabine] | 1.08 |
| Oc1ncnc2[nH]ncc12 [Allopurinol] | 0.796 |

| Structure (SMILES) | relative cell viability |
| --- | --- |
| COc1ccc([C@@H]2Sc3ccccc3N(CCN(C)C)C(=O)[C@@H]2OC(C)=O)cc1 [Diltiazem HCl] | 1.09 |
| Clc1ccc2nsnc2c1NC1=NCCN1 [Tizanidine HCl] | 0.994 |
| CC(C)(C)c1cc(NC(=O)Nc2ccc(-c3cn4c(n3)sc3cc(OCCN5CCOCC5)ccc34)cc2)no1 [Quizartinib (AC220)] | 0.955 |
| CC[C@H]1OC(=O)[C@H](C)[C@@H](O[C@H]2C[C@@](C)(OC)[C@@H](O)[C@H](C)O2)[C@H](C)[C@@H](O[C@@H]2O[C@H](C)C[C@H](N(C)C)[C@H]2O)[C@](C)(O)C[C@@H](C)C(=O)[C@H](C)[C@@H](O)[C@]1(C)O [Erythromycin] | 0.796 |
| COC(=O)[C@H](c1ccccc1Cl)N1CCc2sccc2C1 [Clopidogrel] | 0.983 |
| C[C@@](Cc1ccc(O)c(O)c1)(NN)C(=O)O [Carbidopa] | 1.05 |
| N=C(N)NC(=O)c1nc(Cl)c(N)nc1N [Amiloride HCl] | 0.768 |
| O=S(=O)(O)CCSSCCS(=O)(=O)O [Dimesna] | 0.736 |
| C[C@]12C=CC(=O)C=C1CC[C@@H]1[C@@H]2C(=O)C[C@@]2(C)[C@H]1CC[C@]2(O)C(=O)CO [Prednisone] | 0.875 |
| O=C(O)/C=C/c1ccc(Cn2ccnc2)cc1 [Ozagrel] | 1.02 |
| O=C(O)c1cccnc1 [Nicotinic Acid] | 0.937 |
| COC(=O)N[C@H](C(=O)N1CCC[C@H]1c1ncc(-c2ccc(-c3ccc(-c4cnc([C@@H]5CCCN5C(=O)[C@@H](NC(=O)OC)C(C)C)[nH]4)cc3)cc2)[nH]1)C(C)C | 0.545 |
| CC(C)(C)NC(=O)[C@H]1CC[C@H]2[C@@H]3CC[C@H]4NC(=O)C=C[C@]4(C)[C@H]3CC[C@]12C [Finasteride] | 0.942 |
| CCCc1nn(C)c2c(=O)[nH]c(-c3cc(S(=O)(=O)N4CCN(C)CC4)ccc3OCC)nc12 [Sildenafil Citrate] | 0.891 |
| C[C@H](CCC(=O)O)[C@H]1CC[C@H]2[C@@H]3[C@H](O)C[C@@H]4C[C@H](O)CC[C@]4(C)[C@H]3CC[C@]12C [Chenodeoxycholic Acid] | 1.06 |
| C[C@H](Cn1cnc2c(N)ncnc21)OCP(=O)(O)O [Tenofovir] | 0.893 |
| CCOC(=O)[C@H](CCc1ccccc1)N[C@@H](C)C(=O)N1[C@H](C(=O)O)C[C@@H]2CCC[C@@H]21 [Ramipril] | 0.96 |
| Nc1ncnc2c1ncn2[C@@H]1O[C@H](CO)[C@@H](O)[C@@H]1O [Vidarabine] | 0.744 |
| CCOc1nc2cccc(C(=O)O)c2n1Cc1ccc(-c2ccccc2-c2nnn[nH]2)cc1 [Candesartan] | 1.02 |
| CCCCC(=O)N(Cc1ccc(-c2ccccc2-c2nnn[nH]2)cc1)[C@H](C(=O)O)C(C)C [Valsartan] | 0.897 |
